The text below walks through data of PubChem BioAssay (Tox21).

Values without a mark were called inactive. Results filed as inconclusive are left out. Activity calls are given as the source filed them. Unless noted, the call rests on the fitted dose curve; in most records, active means well fitted curve in the direction sought with a large enough effect in the repeat runs; inconclusive means weak or mixed curves; inactive means no such curve, though single readings can be large; an effect the other way counts as inactive or inconclusive.

Test [1] can be described thus: qHTS RealTime-Glo MT Cell Viability Assay in HEK293 cells - 0 hour (AID 1224880). Further: nearly all actives have a fitted effect of over 45% in size. Further: potency means the concentration at half of the fitted maximal effect. In a few lines: (§1)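 Nonlytic bioluminescent viability monitoring. HEK293 at 600 cells/well with reagent; 5 h settle; compound transfer by pintool; plates held at 37 C and read at set time points.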
A short description of test [2]: A CellTox Green Cytotoxicity Assay to monitor cytotoxicity in HEK293 cells - 32 hour (AID 1224881). Further: nearly all actives have a fitted effect of over 40% in size. Further: potency means the concentration at half of the fitted maximal effect. In a few lines:
(§2)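 Cytotoxicity was tracked continuously in HEK293 cells by a DNA-binding dye excluded from viable cells. Compounds were transferred in DMSO 5 h after seeding; fluorescence was recorded at intervals up to 40 h.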

Test [3] can be described thus: A CellTox Green Cytotoxicity Assay to monitor cytotoxicity in HepG2 cells - 0 hour (AID 1224882). Further: nearly all actives have a fitted effect of over 35% in size. The essentials: (§3)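 Real-time, homogeneous cytotoxicity readout: dead-cell DNA staining by CellTox Green in HepG2 monolayers, fluorescence measured at timed intervals up to 40 h of continuous compound exposure.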
Test [4] is described as follows: A CellTox Green Cytotoxicity Assay to monitor cytotoxicity in HepG2 cells - 32 hour (AID 1224883). Further: nearly all actives have a fitted effect of over 50% in size. Further: potency means the concentration at half of the fitted maximal effect. In a few lines:
as §3

Test [5] is described as follows: A CellTox Green Cytotoxicity Assay to monitor cytotoxicity in HEK293 cells - 8 hour (AID 1224884). Further: nearly all actives have a fitted effect of over 35% in size. The essentials: as §2
The nature of test [6]: qHTS RealTime-Glo MT Cell Viability Assay in HepG2 cells - 16 hour (AID 1224885). Further: nearly all actives have a fitted effect of over 50% in size. The essentials:
(§4)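 HepG2 cells (600/well) were dispensed with RealTime-Glo reagents, incubated 5 h at 37 °C, then treated with compounds in DMSO for up to 40 h. Nonlytic NanoLuc luminescence reflecting viable cells was read at each stated time point.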
(In qHTS, concentration-response curves come from the screen itself.)

The nature of test [7]: A CellTox Green Cytotoxicity Assay to monitor cytotoxicity in HEK293 cells - 16 hour (AID 1224888). Further: nearly all actives have a fitted effect of over 35% in size. In a few lines: as §2
Test [8] is described as follows: qHTS RealTime-Glo MT Cell Viability Assay in HepG2 cells - 0 hour (AID 1224889). Further: nearly all actives have a fitted effect of over 50% in size. Further: potency means the concentration at half of the fitted maximal effect. The essentials:
as §4

Test [9] is described as follows: A CellTox Green Cytotoxicity Assay to monitor cytotoxicity in HepG2 cells - 8 hour (AID 1224890). Further: nearly all actives have a fitted effect of over 45% in size. The essentials: as §3
A short description of test [10]: qHTS assay to identify small molecule antagonists of the estrogen receptor alpha (ER-alpha) signaling pathway using the BG1 cell line in the presence of 0.1 nM 17-beta-estradiol - cell viability counter screen (AID 1259241). Further: nearly all actives have a fitted effect of over 40% in size. Further: potency means the concentration at half of the fitted maximal effect. The essentials: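 VM7Luc4E2 cells (endogenous full-length ER-alpha, 4xERE-luciferase), cultured 5 days in charcoal-stripped serum, exposed to compounds with 0.1 nM 17beta-estradiol (final) for 22 hr at 37C. Viability read in same wells as live-cell protease fluorescence after 30 min.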

Test [11] can be described thus: qHTS assay to identify small molecule antagonists of the androgen receptor (AR) signaling pathway using the MDA cell line in the presence of 0.5 nM R1881 - cell viability counter screen (AID 1259242). Further: nearly all actives have a fitted effect of over 45% in size. Further: potency means the concentration at half of the fitted maximal effect. The essentials:
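Cytotoxicity toward MDA-kb2 cells is measured by CellTiter-Fluor live-cell protease fluorescence after 16 hr compound exposure at 37C in the presence of 0.5 nM R1881 stimulator.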

The target in test [12] is Estrogen receptor (Homo sapiens) (UniProt P03372). Kind of test: qHTS assay to identify small molecule antagonists of the estrogen receptor alpha (ER-alpha) signaling pathway using the BG1 cell line in the presence of 0.1 nM 17-beta-estradiol (AID 1259244). Further: nearly all actives have a fitted effect of over 50% in size. In a few lines:
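After 5 days in hormone-depleted medium (charcoal-stripped serum, no phenol red), VM7Luc4E2 cells were seeded, incubated 24 h, then co-treated with compound and 0.1 nM (final) estradiol for 22 h before luminescence detection.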

Test [13] can be described thus: qHTS assay to identify small molecule HDAC inhibitors - cell viability counter screen (AID 1259365). Further: nearly all actives have a fitted effect of over 50% in size. Further: potency means the concentration at half of the fitted maximal effect. In a few lines:
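Wild-type HCT-116 cells, 1,500/well, cultured overnight, then compound-treated 2 h at 37 C. Viability measured as ATP luminescence with CellTiter-Glo after 30 min at room temperature.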

A short description of test [14]: qHTS assay to identify small molecule agonists of the sonic hedgehog signaling (Shh) pathway - cell viability counter screen (AID 1259366). Further: nearly all actives have a fitted effect of over 50% in size. Further: potency means the concentration at half of the fitted maximal effect. The essentials:
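NIH/3T3-derived Gli1-Luc reporter cells, 2,000 per well, received compound after 4 h and were treated about 23 h at 37C. Viability measured in the same wells by CellTiter-Fluor fluorescence after 1 h.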

Test [15] in a line: qHTS assay to identify small molecule antagonists of the sonic hedgehog signaling (Shh) pathway - cell viability counter screen (AID 1259367). Further: nearly all actives have a fitted effect of over 55% in size. The essentials:
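Using CellTiter-Fluor, viability of Gli1-Luc reporter 3T3 cells is read by fluorescence in the wells used for the Shh luciferase assay. Treatment lasts 23 hr with conditioned medium, then reagent 1 hr at 37C.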

Test [16] is described as follows: qHTS assay to identify small molecule HDAC inhibitors (AID 1259364). Further: nearly all actives have a fitted effect of over 45% in size. Further: potency means the concentration at half of the fitted maximal effect. In a few lines:
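Homogeneous cell-based luminescent assay of endogenous class I/II HDAC activity; HCT-116 cells, 2 h compound exposure, 30 min HDAC-Glo development at RT.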

Test [17] can be described thus: qHTS RealTime-Glo MT Cell Viability Assay in HEK293 cells - 24 hour (AID 1224886). In a few lines:
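HEK293 cells seeded with NanoLuc/prosubstrate reagent, rested 5 h at 37 C, then dosed and kept at 37 C up to 40 h. Nonlytic real-time luminescence from viable cells read at 0, 8, 16, 24, 32 and 40 h.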

Test [18] is described as follows: qHTS RealTime-Glo MT Cell Viability Assay in HEK293 cells - 8 hour (AID 1224887). In a few lines:
as §1

Test [19] has as its target Androgen receptor (Homo sapiens) (UniProt P10275). Description: qHTS assay to identify small molecule antagonists of the androgen receptor (AR) signaling pathway using the MDA cell line in the presence of 0.5 nM R1881 (AID 1259243). Further: nearly all actives have a fitted effect of over 50% in size. In a few lines:
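Steps: seed MDA-kb2 cells, incubate 5 hr at 37C; pin-transfer compounds in DMSO; add R1881 to 0.5 nM final; incubate 16 hr; add ONE-Glo, wait 30 min at room temperature; read luminescence.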

A short description of test [20]: qHTS assay to identify small molecule phospholipidosis (PLD) inducers (AID 1259344; active means well fitted curve in the direction sought with a large enough effect; an effect the other way counts as inactive or inconclusive). In a few lines:
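Fluorescent phospholipid staining (LipidTOX Red) measured by automated microscopy in fixed HepG2 cells after 24 h treatment; nuclei counterstained with Hoechst 33342; amiodarone as reference inducer.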

Estrogen receptor (Homo sapiens), sequence (P03372 whole entry, looked up): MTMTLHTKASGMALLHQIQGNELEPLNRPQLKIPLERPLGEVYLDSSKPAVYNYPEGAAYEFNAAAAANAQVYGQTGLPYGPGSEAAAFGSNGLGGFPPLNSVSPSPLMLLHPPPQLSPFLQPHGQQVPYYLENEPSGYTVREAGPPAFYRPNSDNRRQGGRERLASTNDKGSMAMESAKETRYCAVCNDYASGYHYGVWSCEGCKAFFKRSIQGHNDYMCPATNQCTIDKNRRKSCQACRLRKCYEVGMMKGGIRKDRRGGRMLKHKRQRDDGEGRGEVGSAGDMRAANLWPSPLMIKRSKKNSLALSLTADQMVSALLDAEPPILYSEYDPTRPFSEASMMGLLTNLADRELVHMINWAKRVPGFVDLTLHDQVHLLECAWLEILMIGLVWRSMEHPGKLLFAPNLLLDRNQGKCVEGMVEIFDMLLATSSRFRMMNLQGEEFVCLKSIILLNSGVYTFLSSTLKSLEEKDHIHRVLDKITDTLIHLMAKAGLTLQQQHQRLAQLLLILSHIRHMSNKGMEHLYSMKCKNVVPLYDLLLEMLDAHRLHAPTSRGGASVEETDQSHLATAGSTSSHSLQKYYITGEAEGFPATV
Androgen receptor (Homo sapiens), sequence (P10275 whole entry, looked up): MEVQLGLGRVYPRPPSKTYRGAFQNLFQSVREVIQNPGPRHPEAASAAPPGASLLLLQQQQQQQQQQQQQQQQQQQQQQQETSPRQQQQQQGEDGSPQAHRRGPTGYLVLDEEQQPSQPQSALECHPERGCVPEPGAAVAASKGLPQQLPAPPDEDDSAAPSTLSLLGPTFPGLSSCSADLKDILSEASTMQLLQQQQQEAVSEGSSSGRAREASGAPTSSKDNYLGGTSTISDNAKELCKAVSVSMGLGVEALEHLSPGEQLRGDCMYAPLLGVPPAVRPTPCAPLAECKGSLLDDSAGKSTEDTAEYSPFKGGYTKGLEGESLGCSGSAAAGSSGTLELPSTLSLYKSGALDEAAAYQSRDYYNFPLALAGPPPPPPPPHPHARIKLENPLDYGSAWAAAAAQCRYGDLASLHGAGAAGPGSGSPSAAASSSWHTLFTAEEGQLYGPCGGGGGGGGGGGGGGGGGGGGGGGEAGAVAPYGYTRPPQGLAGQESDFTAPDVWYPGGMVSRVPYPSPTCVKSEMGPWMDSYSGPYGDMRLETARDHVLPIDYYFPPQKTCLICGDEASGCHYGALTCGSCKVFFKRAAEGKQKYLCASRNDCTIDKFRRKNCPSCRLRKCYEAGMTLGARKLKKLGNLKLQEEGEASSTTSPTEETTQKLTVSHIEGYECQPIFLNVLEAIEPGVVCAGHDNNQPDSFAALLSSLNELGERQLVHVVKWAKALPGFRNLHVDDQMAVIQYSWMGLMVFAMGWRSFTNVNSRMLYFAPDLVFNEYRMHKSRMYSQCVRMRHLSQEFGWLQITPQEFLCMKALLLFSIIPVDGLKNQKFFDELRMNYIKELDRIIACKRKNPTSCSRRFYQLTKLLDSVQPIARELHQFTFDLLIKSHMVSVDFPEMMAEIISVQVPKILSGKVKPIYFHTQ

As for `O=C(/C=C/c1ccc([N+](=O)[O-])cc1)c1ccccc1`, the Potency result in [1], in [3], in test [5], in test [6], in test [7] and in test [8] was “inactive” each time. Further, the Potency result in test [9], in test [10], in [11], in test [12], in test [13] and in [14] was “inactive” throughout. Moreover, in test [15], the Potency entry was “inactive”. In addition, the Potency in test [2] is 17.4 µM (active); in test [4], 21.9 µM (active).

Regarding `CCOC(=O)N1CCC(Nc2ccc(Cl)cc2N)CC1`, the Potency result in test [1], in test [2], in test [3], in test [5], in test [6] and in [7] was “inactive” in each case. Further, the Potency entry in test [8], in test [9], in [10], in [11], in test [12] and in test [16] was “inactive” each time. Moreover, the Potency result in [13] and in test [15] was “inactive” in each case.

With `CCOC(=O)Oc1ccc(CCNC(=O)[C@H](CCSC)NC(C)=O)cc1OC(=O)OCC`, the Potency entry in test [1], in [2], in test [4], in test [5], in test [6] and in [17] was “inactive” each time. For the same compound, the Potency entry in [18], in test [7], in test [8], in [9], in test [10] and in test [11] was “inactive” throughout. For the same compound, the Potency result in test [19], in [12], in test [16], in [13] and in [14] was “inactive” in each case.

In the case of `O=[N+]([O-])c1ccc2ncccc2c1`, the Potency entry in test [1], in test [2], in test [4], in test [5], in test [6] and in [17] was “inactive” in each case. Further, the Potency result in test [18], in test [7], in [8], in test [9], in test [10] and in test [11] was “inactive” in each case. For the same compound, the Potency result in [12], in [16], in [13], in test [14] and in test [15] was “inactive” each time.

With `O=C(Oc1ccccc1)c1ccc2ccccc2c1O`, the Potency entry in test [1], in [2], in test [3], in test [5], in test [6] and in test [7] was “inactive” each time. The Potency result in test [8], in test [9], in test [10], in test [11], in test [19] and in test [13] was “inactive” each time. The Potency entry in test [14] and in test [15] was “inactive” each time. The Potency in test [16] was 9.69 µM (active).

`O=C1[C@@H]2[C@H]3CC[C@H](C3)[C@@H]2C(=O)N1CCCCN1CCN(c2ncccn2)CC1`: the Potency entry in [1], in test [2], in [3], in [5], in test [6] and in [17] was “inactive” throughout. Besides, the Potency result in [7], in test [8], in test [10], in test [11], in [20] and in test [16] was “inactive” throughout. The Potency result in test [13], in test [14] and in test [15] was “inactive” each time.

In the case of `COC(C)(C)OC`, the Potency result in [1], in test [2], in test [3], in test [5], in test [6] and in test [18] was “inactive” each time. In addition, the Potency result in [7], in [8], in test [9], in test [10], in test [11] and in test [12] was “inactive” throughout. In addition, the Potency result in [13], in test [14] and in test [15] was “inactive” in each case.

Turning to `Cc1c(C2(c3cc(Br)c(O)c(Br)c3C)OS(=O)(=O)c3ccccc32)cc(Br)c(O)c1Br`, the Potency is 15 µM (active) in [1]; 13.4 µM (active) in test [8]; 13.3 µM (active) in test [10]; 10.5 µM (active) in test [11]; 4.2 µM (active) in test [13]; 9.4 µM (active) in [14]. For the same compound, the Potency result in [2], in test [3], in [5], in [6], in [7] and in [9] was “inactive” in each case.

In the case of `CC(C)CC(O)CC(C)C`, the Potency entry in [1], in test [2], in test [4], in test [5], in test [6] and in test [17] was “inactive” each time. Besides, the Potency result in test [18], in test [7], in test [8], in test [9], in test [10] and in test [11] was “inactive” each time. For the same compound, the Potency entry in [12], in [16], in test [13], in test [14] and in test [15] was “inactive” in each case.
